Out of some 190,000 compounds screened, about 1,700 (0.89%) were called active.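 How the source made its calls: active means inhibition above the mean inhibition across all screened compounds plus 3 SD (cut at about 44% in these data); inactive means the rest.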 Many of the other results were omitted from the sample, so actives are more common in it than they were.
Assay: blockers of STAT3 transcriptional signaling – U3A cells, luciferase, luminescence, MLSCN library, primary screen (AID 862);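 further: 0% = DMSO only wells and 100% = 100 µM nifuroxazide control wells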
Conditions: IL-6 STAT3-luciferase reporter, at 5.5 µM, stronger effect = higher value
In the case of `CC1=CC(=Cc2sc3ccccc3[n+]2C)C=C(C)O1`, the inhibition is reported as 81.6% (active). For `O=C(CN1CCCC1=O)NCCc1ccccc1`, the inhibition was 3.6% (inactive). With `Cc1nc2ccc(N3CCN(C)CC3)cc2nc1C` the inhibition was -6.4% (inactive). In the case of `N#Cc1ccc(Cn2cc(C(=O)c3ccco3)c3ccccc32)cc1`, the inhibition is reported as 10.3% (inactive). With `COc1ccc(C(=O)CC2C(=O)N(C)C(=O)N(C)C2=O)cc1` the inhibition was 8.6% (inactive). For `O=C(CCCn1c(=O)[nH]c2cc(Cl)ccc2c1=O)N1CCC2(CC1)OCCO2`, the inhibition was 14.5% (inactive). In the case of `CN1CCN(c2cc(N3CCNCC3)ccc2[N+](=O)[O-])CC1`, the inhibition is reported as -1.6% (inactive). With `COc1cccc(-c2nc3ccc(N4CCN(C)CC4)cc3[nH]2)c1` the inhibition was 85.4% (active). For `Cc1cccc(-n2c(O)c(/C=N/N3CCOCC3)c(=O)[nH]c2=S)c1`, the inhibition was -17.9% (inactive). In the case of `Cc1c(C(=O)O)cccc1-n1c(C)cc(/C=C2\C(=O)NC(=O)N(c3ccc4c(c3)OCO4)C2=O)c1C`, the inhibition is reported as 2.2% (inactive).
